According to PubChem BioAssay (NCI):
About 79,000 compounds went through this panel and 15% of them were active in at least one assay; those are over-represented in the sample as a whole. Cut-off read from the data, not from the text of the source: active = growth inhibition above about 70%; inactive = the rest.

Key:
[1] = NCI Yeast Anticancer Drug Screen. Data for the rad50 strain (AID 155);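 note: 0% = growth of vehicle-only cultures of the same strain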; details: S. cerevisiae rad50 strain growth inhibition; at 50.0 µM; hits give high values
Procedure, shortened: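 Relative growth inhibition (compound vs vehicle) was measured in yeast with a defined repair-gene alteration.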

[2] = NCI Yeast Anticancer Drug Screen. Data for the mec2-1 strain (AID 157); details: S. cerevisiae mec2-1 strain, at 50.0 µM, hits give high values
Procedure, shortened: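 mec2-1 yeast strain, carrying an alteration in DNA damage repair or cell cycle control, was exposed to compounds; growth inhibition was measured relative to vehicle-treated controls.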

[3] = NCI Yeast Anticancer Drug Screen. Data for the sgs1 mgt1 strain (AID 161);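 note: 0% = growth of cultures given vehicle only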; details: S. cerevisiae sgs1 mgt1 strain, at 50.0 µM, hits give high values
Procedure, shortened: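 Compounds are added to genetically altered yeast, and growth is compared with cultures given vehicle alone to give percent inhibition.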

[4] = NCI Yeast Anticancer Drug Screen. Data for the cln2 rad14 strain (AID 165);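 note: 0% = growth equal to vehicle treated cultures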; details: S. cerevisiae cln2 rad14 strain, at 50.0 µM, hits give high values
Procedure, shortened: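 Yeast carrying cln2 and rad14 alterations (cell cycle control and DNA damage repair) were exposed to compounds. Growth inhibition was measured against vehicle-treated controls.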

[5] = NCI Yeast Anticancer Drug Screen. Data for the bub3 strain (AID 167); details: S. cerevisiae bub3 mutant strain, at 50.0 µM, hits give high values
Procedure, shortened: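 Screening used yeast with an engineered genetic alteration affecting cell cycle control. Compound-exposed cultures were compared with vehicle cultures, and reduced growth was taken as inhibition.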

[6] = NCI Yeast Anticancer Drug Screen. Data for the mlh1 rad18 strain (AID 175); details: S. cerevisiae mlh1 rad18 strain growth inhibition; at 50.0 µM; hits give high values
Procedure, shortened: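 Growth inhibition of the yeast strain was measured after compound exposure and expressed relative to vehicle-treated controls. The strain carries defined defects in DNA damage repair.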

Measured: growth inhibition

Cc1nc2ccccc2c(=O)n1-c1ccccc1
inactive: [1] -13.6% | [2] -15.9% | [3] 0% | [4] 15.9% | [5] 10.9% | [6] -3.8%

N#CCC#N
inactive: [1] -3.7% | [2] -3.95% | [3] 16.3% | [4] -3.1% | [5] 2.75% | [6] -1%

COCCOC(=O)NCP(Cl)(CNC(=O)OCCOC)(CNC(=O)OCCOC)CNC(=O)OCCOC
inactive: [1] -11.6% | [2] -4.85% | [3] -29.8% | [4] -19.7% | [5] -1.75% | [6] -5.75%

Cc1ccc([Se][Se]c2ccc(C)cc2)cc1
inactive: [1] 55.5% | [2] 10.7% | [3] 35.6% | [4] 30.1% | [5] 41% | [6] 43%

c1ccc2c(C3N4CCCN3CC4)c[nH]c2c1 (configuration not stated)
inactive: [1] -0.2% | [2] -15.7% | [3] 8.7% | [4] 9.3% | [5] -4.2% | [6] 6.05%

O=[As](O)(O)c1ccc(N=Nc2ccccc2)cc1
inactive: [1] -4.25% | [2] -14.2% | [3] -6.05% | [4] -19.9% | [5] 5.75% | [6] -17.2%

CC(=O)C1(O)CCC2(O)C3(O)CC=C4CC(O)CCC4(C)C3CC(OC(=O)c3ccc(O)cc3)C12C (configuration not stated)
inactive: [1] 8.5% | [2] 2.85% | [3] -12.8% | [4] -1.7% | [5] -1.6% | [6] -50.4%

C[N+](C)(Cc1ccc([N+](=O)[O-])cc1)c1ccc(N(CCCl)CCCl)cc1
inactive: [1] -4% | [2] -24.3% | [3] -33% | [4] -15.4% | [5] -21.8% | [6] 10.8%

COc1cc2c(cc1OC)CC[N+](C)=C2
inactive: [1] 5.65% | [2] -6.5% | [3] 13.8% | [4] -2.45% | [5] -2.4% | [6] 2.65%

CCCc1c(C#N)c(S)[nH]c(=S)c1C#N
inactive: [1] 33.4% | [2] 20.4% | [3] 13.6% | [4] -5.65% | [5] 4.55% | [6] 16.2%

CS/C([S-])=N/N=C\c1ccccn1.CS/C([S-])=N/N=C\c1ccccn1.[Ni+2]
inactive: [1] 14.7% | [2] -6.75% | [3] 17.2% | [4] -35.4% | [5] 2.45% | [6] -0.45%

Nc1ccc2c(c1)Oc1ccc(N)cc1O2
inactive: [1] -22.8% | [2] 1.2% | [3] 0.7% | [4] 15.1% | [5] -6.2% | [6] 5.15%

CC1(C)C(=O)CC[C@@]2(C)C1=CC[C@@H]1[C@@H]2CC[C@@]2(C)[C@H]1CC[C@]2(C)O
inactive: [1] 5.75% | [2] -14.8% | [3] 11.6% | [4] -21% | [5] 3.8% | [6] 7.05%

CCCCCCCCSP(SCCCCCCCC)SCCCCCCCC
inactive: [1] -11.8% | [2] -0.1% | [3] -25.3% | [4] 2.7% | [5] 1.25% | [6] 0.9%

CCC1(CC)C(=O)NC(=O)[N]([Sn]([CH3])([CH3])[N]2C(=O)NC(=O)C(CC)(CC)C2=O)C1=O
inactive: [1] -17.3% | [2] -3.7% | [3] 7.05% | [4] -19.4% | [5] -1.3% | [6] -26.1%

Cc1c2ccccc2c(C)c2c1cc[n+]1ccccc21
inactive: [1] 14.1% | [2] -1.35% | [3] 15.2% | [4] 0.05% | [5] 1.05% | [6] 1.8%

COc1ccc2c(c1OC(C)=O)C1=CC(=O)CCC13CCNC3C2 (configuration not stated)
inactive: [1] 15.8% | [2] 6.7% | [3] -13.9% | [4] 27.2% | [5] -28.4% | [6] -24.3%

OC[C@@H](O)[C@@H](O)CO
inactive: [1] 3.2% | [2] -0.25% | [3] -12.1% | [4] 15.2% | [5] -5.55% | [6] 10.1%

CCCCCCCCCCC(C(=O)c1ccccc1)N1CCOCC1 (configuration not stated)
inactive: [1] -14.7% | [2] -2.95% | [3] 10.9% | [4] -8.3% | [5] 3.85% | [6] -8.4%

O=C(CC(=O)C(F)(F)F)c1cccs1
inactive: [1] -6.15% | [2] -11.6% | [3] 1.1% | [4] 12.3% | [5] 11.9% | [6] -13.1%

O=S(=O)(F)c1ccccc1
inactive: [1] 35.8% | [2] -0.6% | [3] -11.4% | [4] -59.8% | [5] 2.1% | [6] 6.85%

O=[N+]([O-])c1ccc2sc3ccccc3c2c1
inactive: [1] 63.1% | [2] 12.2% | [3] 26.3% | [4] 44% | [5] -3.35% | [6] 58.8%

O=c1ccc2c(O)c3ccoc3cc2o1
inactive: [1] -14.7% | [2] -10% | [3] 5.7% | [4] -5.05% | [5] 3.45% | [6] -22.9%

O=Cc1ccccc1O.[La]
inactive: [1] -7.9% | [2] -28.1% | [3] 14.1% | [4] -5.45% | [5] -7.7% | [6] 2.15%

c1ccc(P2c3ccccc3Oc3ccccc32)cc1
inactive: [1] 36.9% | [2] 7.3% | [3] 42.2% | [4] 42.6% | [5] 32.6% | [6] 37%

O=C(CCCN1CCC2(CC1)C(=O)NCN2c1ccccc1)c1ccccc1
inactive: [1] -17.6% | [2] -2.65% | [3] -0.85% | [4] -18.4% | [5] 2.35% | [6] -2.15%

Cc1ccc(S(N)(=O)=O)cc1 (tested in a mixture with another compound)
inactive: [1] 14.9% | [2] 7.9% | [3] 8.8% | [4] 10.8% | [5] 29.4% | [6] 13%

CP1(=O)CC23CCCCC2(C1)O3 (configuration not stated)
inactive: [1] 2% | [2] -29.9% | [3] -3.3% | [4] -44.2% | [5] -15% | [6] -7.9%

Cc1cc(C)c(CCN(C)C)c(C)c1C
inactive: [1] 8.7% | [2] 0.65% | [3] 4.95% | [4] 1.75% | [5] 1% | [6] 23.4%

Clc1cccc(Cl)c1CBr
inactive: [1] 23.1% | [2] -19.1% | [3] 19.3% | [4] 15.8% | [5] 15.3% | [6] 10.1%

Cc1ccc(-c2cc(C)n(C)[n+]2C)cc1
inactive: [1] 8.05% | [2] 7.05% | [3] 8.7% | [4] -20.9% | [5] 9.6% | [6] -3.05%

NC(Cc1ccccc1)c1cccc2c1CCCC2 (configuration not stated)
inactive: [1] 7.35% | [2] -7.3% | [3] -2.55% | [4] -21.8% | [5] 24.4% | [6] 40.5%

CC(C)CN(CC(C)C)[N+](=O)[O-]
inactive: [1] -6.25% | [2] 1.45% | [3] -17.8% | [4] 4.05% | [5] 6.05% | [6] -12.7%

COc1cc(C2c3cc4c(cc3C(O)[C@H]3COC(=O)[C@@H]23)OCO4)cc(OC)c1O (some centres not stated)
inactive: [1] -36.4% | [2] -28.7% | [3] -28.8% | [4] 16.6% | [5] 6.55% | [6] -7.9%

NNC(=S)N/N=C(\C(=O)Nc1cccc(O)c1)C1C(=O)NC(=S)NC1=O
inactive: [1] -6.65% | [2] -10.6% | [3] -13.7% | [4] -0.05% | [5] 2.55% | [6] -17.9%

CC1=NCCc2c1[nH]c1cc(O)ccc21
inactive: [1] 6.65% | [2] -28.1% | [3] -12.6% | [4] -3.85% | [5] -15.6% | [6] 4%

Nc1ccc(Cl)cc1.Nc1ccc(Cl)cc1.Nc1ccc(Cl)cc1.O=C([O-])C(=O)[O-].O=C([O-])C(=O)[O-].[H+].[Ru+5]
inactive: [1] 18.4% | [2] 20.7% | [3] 13.3% | [4] 27.5% | [5] 26.6% | [6] 34.5%
